Source: PubChem (Sanford-Burnham Center for Chemical Genomics)
CYP2C9 inhib – blocks human cytochrome P450 2C9 | inhibition, % at 5 µM | CYP2C9 Supersomes, luciferin-H conversion, luminescence | hit rate 20% among 96,000 | P11712 | AID 777;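 active means blocking of liver enzyme CYP2C9 beyond about 50% at 5 µM, limit read from the data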
Target sequence (P11712 whole entry, looked up): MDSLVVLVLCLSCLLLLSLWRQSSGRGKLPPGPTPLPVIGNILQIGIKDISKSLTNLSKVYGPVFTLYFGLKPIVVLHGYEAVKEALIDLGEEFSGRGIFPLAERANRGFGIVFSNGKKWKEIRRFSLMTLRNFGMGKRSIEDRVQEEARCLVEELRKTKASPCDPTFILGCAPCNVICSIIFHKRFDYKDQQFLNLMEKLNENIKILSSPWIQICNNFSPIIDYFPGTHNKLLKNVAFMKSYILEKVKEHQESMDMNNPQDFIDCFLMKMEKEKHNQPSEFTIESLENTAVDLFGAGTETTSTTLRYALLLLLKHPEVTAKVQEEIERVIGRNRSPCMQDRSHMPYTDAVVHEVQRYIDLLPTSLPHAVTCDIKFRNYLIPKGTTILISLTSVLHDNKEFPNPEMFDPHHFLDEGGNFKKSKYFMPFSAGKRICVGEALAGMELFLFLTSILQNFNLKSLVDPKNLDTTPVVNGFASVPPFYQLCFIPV
CYP2C9 activ – increases human cytochrome P450 2C9 activity; P11712; recombinant CYP2C9, luciferin-H conversion, luminescence; hits give high values; factor 1 = untreated enzyme, 0 = blocked; activation factor at 5 µM; hit rate 1.4% among 96,000; AID 1024;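 active means activation factor of 2 or more for CYP2C9 at a 5 µM dose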;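 further: 0 = sulfaphenazole-blocked wells and 1 = vehicle-only wells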
CYP2C19 inh – inhibitors of human CYP2C19 | P33261 | CYP2C19 Supersomes, luciferin-H EGE luminescence, 30 min | inhibition, % at 5 µM | hit rate 21% among 96,000;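 active means CYP2C19 inhibition above a set limit at 5 µM in the primary screen, cut at about 50% in these data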;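 further: plate controls were negative control wells for no effect and 2.5 mM tranylcypromine positive control for full effect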
CYP2C19 activ – increases human CYP2C19 enzyme activity; 96,000 tested, under 10 active; AID 1025; recombinant CYP2C19, luciferin-H EGE luminescence; hits give high values; 0 = fully inhibited enzyme, 1 = untreated enzyme; activation factor at 5 µM; P33261;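 active means activation factor of at least 2 at 5 µM in the primary screen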;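 further: 0 = wells with 2.5 mM tranylcypromine and 1 = vehicle-only wells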
Numbers without * were called inactive. A selection: hits, their analogues and other compounds. The true share with any hit is near 31%.

SMILES	CYP2C9 inhib	CYP2C9 activ	CYP2C19 inh	CYP2C19 activ
COc1ccc(Cn2c(=O)oc3ccc(C)cc32)cc1OC	79*	0.2	98*	0
CN(CC(=O)NCc1cccs1)S(=O)(=O)c1cccc2cccnc12	-138	2.4*	22	0.8
CN(C)/C=N/c1ncc(C(=O)c2ccccc2)s1	-16	1.2	13	0.9
CCOc1ccc(N2C(=O)CSC23CCCCC3)cc1	32	0.7	84*	0.2
O=S1CCCSC1c1cccnc1 (stereo not given)	-5	1.1	-5	1
CCCC(=O)NC(=S)Nc1ccccc1C(=O)OC	28	0.7	59*	0.4
CC1(C)CC(=O)C2=C(C1)Nc1[nH]n(-c3ccccc3)c(=O)c1C2c1ccc2c(c1)OCO2 (stereo not given)	44	0.6	55*	0.5
O=S(=O)(c1ccc(C2CCCCC2)cc1)N1CCCC1	22	0.8	-2	1
CCOC(=O)c1ccc(Nc2nc(-c3cccnc3)nc3ccccc23)cc1	79*	0.2	66*	0.3
CN(C)CCN(Cc1ccccc1)c1ccnc(N(C)C)c1C#N	2	1	-3	1
CNc1cccccc1=S	11	0.9	0	1
COc1ccccc1CNC(=O)CSCc1cnn(-c2ccccc2)c1-n1cccc1	88*	0.1	97*	0
Cc1c(C#N)c2ccccc2n1CC(=O)N1CCCc2ccccc21	92*	0.1	32	0.7
c1cnc2c(SCc3ccc(-c4nnco4)cc3)cccc2c1	62*	0.4	86*	0.1
CC(C)N(CCc1ccncc1)C(=O)Nc1ccc(Cl)c(Cl)c1	99*	0	100*	0
O=C(COC(=O)c1cccnc1SCC(=O)NCc1ccccc1)NCc1ccccc1	39	0.6	68*	0.3
Cc1ccnc(NS(=O)(=O)Cc2ccccc2)c1	-3	1	-16	1.2
COc1cc(C2N(c3ccccc3)CCN2c2ccccc2)cc(OC)c1OC	41	0.6	75*	0.3
CCOc1ccc(OCCOc2cccc(C(F)(F)F)c2)cc1	-47	1.5	26	0.7
Cc1ccc(-c2cc(N)n(Cc3ccc(Cl)cc3)n2)cc1	62*	0.4	83*	0.2
O=C1CNC(=O)/C1=C/c1ccc(O)cc1	3	1	14	0.9
CCC(c1c(C)[nH]oc1=O)c1c(C)[nH]oc1=O	10	0.9	0	1
CCOC(=O)CCc1c(C)nc2ncnn2c1C	-9	1.1	-7	1.1
O=C(Cn1[nH]c(=O)c2ccccc2c1=O)NCc1cccnc1	63*	0.4	11	0.9
c1cnc(N2CCN(Cc3c[nH]c4ccccc34)CC2)nc1	35	0.7	46	0.5
SMILES	CYP2C9 inhib	CYP2C9 activ	CYP2C19 inh	CYP2C19 activ
CN(C)S(=O)(=O)c1cccc(C(=O)N2CCN(Cc3ccccc3)CC2)c1	4	1	53*	0.5
O=C(NCc1ccco1)/C(=C/c1cccnc1)NC(=O)c1ccco1	-22	1.2	-8	1.1
CCCCNS(=O)(=O)c1ccc2c(c1)oc(=O)n2CC(=O)OCC	72*	0.3	18	0.8
COc1ccc(C(=O)CSc2nnc(-c3cc(C)cc(C)c3)o2)cc1	-13	1.1	62*	0.4
O=C(Cn1c(=O)oc2cc(S(=O)(=O)N3CCCCCC3)ccc21)NC1CCCCC1	12	0.9	2	1
Cn1nc(-c2ccccc2)c(C(=O)Nc2ccc(Cl)cc2)c1Cl	6	0.9	63*	0.4
COc1ccc(NC(=O)CSc2nnc(Cc3cccn3C)n2-c2ccc(F)cc2)cc1	34	0.7	16	0.8
Cc1cccc(C)c1NC(=S)NNc1ncc(C(F)(F)F)cc1Cl	13	0.9	75*	0.2
CCc1cc(-c2n[nH]c(=S)n2C(C)c2ccccc2)cs1 (stereo not given)	87*	0.1	82*	0.2
CCOc1cc2[nH]c(=O)n(CCC(=O)N3CCN(c4ccccc4OC)CC3)c(=O)c2cc1OCC	67*	0.3	20	0.8
COc1ccc(OC)c(C(=O)CSc2nnc(Cc3cccs3)n2C)c1	36	0.6	89*	0.1
CC(C)(C)NC(=O)C(c1ccsc1)N(CCc1ccccc1)C(=O)Cn1nnc2ccccc21 (stereo not given)	-13	1.1	-6	1.1
CN1CCN(c2ccc([N+](=O)[O-])cc2NC(=O)c2ccccc2)CC1	-9	1.1	-19	1.2
CCCn1c(C2CC(=O)N(c3ccc(C)cc3)C2)nc2ccccc21 (stereo not given)	44	0.6	2	1
CCn1c(C(C)NC(=O)c2cccs2)nc2ccccc21 (stereo not given)	52*	0.5	33	0.7
CCCCCn1c(=O)[nH]c2cc(C(=O)NCCCN3CCC(C)CC3)ccc2c1=O	16	0.8	38	0.6
O=C(CSCc1c(Cl)cccc1Cl)Nc1nccs1	75*	0.2	22	0.8
COc1cc2cc(C(=O)O)[nH]c2c(OC)c1OC	-1	1	-11	1.1
CC(C)N(Cc1nc(-c2ccccc2)no1)C(=O)c1ccc2c(c1)OCO2	43	0.6	69*	0.3
CCOC(=O)N1CCC(n2c(SCC(=O)NCc3ccco3)nc3ccsc3c2=O)CC1	63*	0.4	22	0.8
CCOC(=O)CN1C(=O)NC(C)(c2ccc(OC(F)F)cc2)C1=O (stereo not given)	35	0.6	64*	0.4
C=CCNC(=O)c1ccc(Sc2ccccc2)c([N+](=O)[O-])c1	70*	0.3	76*	0.2
CCOc1cccc(C2c3c(oc4cc(C)c(C)cc4c3=O)C(=O)N2CCCN(C)C)c1 (stereo not given)	50	0.5	-5	1.1
O=C(NCC1CCCO1)[C@@H]1CSC2c3ccccc3C(=O)N21 (stereo not given in full)	22	0.8	14	0.9
O=C(c1ccccc1)c1ccc(N2CCOCC2)c(F)c1	9	0.9	67*	0.3
SMILES	CYP2C9 inhib	CYP2C9 activ	CYP2C19 inh	CYP2C19 activ
O=C(CC1Sc2ccccc2NC1=O)OC(C(=O)NCCc1ccccc1)c1cccnc1 (stereo not given)	30	0.7	55*	0.4
Clc1ccc2[nH]cc(-c3nnnn3-c3ccc4ccccc4c3)c2c1	-16	1.2	-5	1.1
O=C(CCn1c(=S)oc2ccccc21)Nc1ccc2c(c1)OCCO2	-10	1.1	18	0.8
O=C(c1ccco1)N1CCN(CC(=O)N2c3ccccc3CCc3ccccc32)CC1	61*	0.4	17	0.8
O=C(Cc1cccs1)Nc1nc2c(ccc3ccccc32)s1	64*	0.4	41	0.6
O=C(Nc1ccc(C2CCCCC2)cc1)C1CCN(c2ncccn2)CC1	-14	1.1	-4	1
Cc1cc(Br)ccc1NC(=O)CNC(=O)CN(C)Cc1nc2ccccc2c(=O)[nH]1	63*	0.4	68*	0.3
